Data on 77 compounds can be found in PubChem BioAssay (NCI).

The subject of the assay is HL-60(TB) leukemia. Description: NCI-60 one-dose screen, 48 h (100 = growth as untreated, 0 = no growth, -100 = all killed). The settings on record: 10 µM unless noted.

This is part of a sample that, as a whole, favours compounds with a hit. Of some 83,000 tested, about 20% had one in any assay.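 Step 1: grow cells in 96-well plates. Step 2: add test compound at a single concentration. Step 3: incubate 48 h. Step 4: record percent growth.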 Values without a mark were called inactive. Active and inactive are the calls of the source. How the source made its calls: active means growth percent below 10; inactive means the rest.

Consider `NS(=O)(=O)c1ccc(N2N=C(c3cccs3)CC2c2ccccc2O)cc1` (configuration not stated), for which the growth was -25.9% (active). The same measure for `CC1=NN(c2ccccc2Cl)C(=O)/C1=C\c1cn(S(=O)(=O)c2ccc(C)cc2)c2ccccc12`: 114%; for `O=S(=O)(Oc1ccc(Br)cc1)c1ccc(Cl)cc1`: 85.3%. As for `CCOC(=O)c1csc(NC(=O)COc2cccc(/C=C3\Oc4cc(OC)ccc4C3=O)c2)n1`, the figure is 61.3%. As for `O=C(NO)c1ccc(Cn2c(=O)n(-c3ccccc3F)c(=O)c3ccccc32)cc1`, the figure is -1.46% (active); as for `NC(N)=NS(=O)(=O)c1ccc(Nc2ccc3nnc(-c4ccncc4)n3n2)cc1`, 95%; as for `CCN(CC)S(=O)(=O)c1cccc([N+](=O)[O-])c1`, 95.5%. In the case of `COc1cc(/C=C/C(=O)N2CCC=CC2=O)cc(OC)c1OC`, the growth is -13.1% (active). As for `Cc1ccccc1NC(=O)c1sc2nc3c(cc2c1N)C(=O)CCC3`, the growth is 36%.

Take `C#C[C@]1(O)CC[C@H]2[C@@H]3CC=C4c5sc(-c6cccc(C)c6)nc5CC[C@]4(C)[C@H]3CC[C@@]21C`: the growth is 71.8%. As for `O=C(O)c1ccc(-n2cc(CNc3ccc(C(F)(F)F)cc3)c(-c3ccccc3)n2)cc1`, the figure is 89.2%; as for `CCC(C)(C)c1cc(O)c(C(C)(C)CC)cc1O`, -9.67% (active); as for `COc1cc(Cc2cc(-c3ccccc3)n[nH]c2=O)cc(OC)c1OC`, 53.4%. As for `CC[C@]1(O)C[C@H]2CN(CCc3c([nH]c4ccccc34)C(C(=O)OC)(c3cc4c(cc3OC)N(C)[C@H]3[C@@](O)(C(=O)OC)[C@H](OC(C)=O)[C@]5(CC)[C@@H]6C[C@@H]6CN6CC[C@]43[C@@H]65)C2)C1` (some centres not stated), the figure is -30.9% (active). The same measure for `Oc1cccc2ccc(N/N=C/c3cc(CN4CCOCC4)c(O)c4ncccc34)nc12`: 0.899% (active); for `COc1ccc2c(c1)sc1nc(-c3ccccc3)c(-c3cccc4ccccc34)n12`: 6.59% (active). As to `CS(=O)(=O)c1ccc(C(=O)N2N=C(c3ccccc3)CC2c2ccc3c(c2)OCO3)cc1` (configuration not stated), the growth is 37%.

With `Cc1ccc(C(=O)NC2c3ccccc3Oc3ccccc32)cc1`, the growth is -3.42% (active). In the case of `COc1cccc2cc(N(C)c3ncnc4ccccc34)ccc12`, the growth was -29.1% (active). The same measure for `C[N+](C)(CCOC(c1ccccc1)c1ccccc1)CC(=O)OCc1ccccc1`: 100%. The same measure for `COc1ccc(C(=O)/C=C/Nc2cc(-c3ccccc3)nn2-c2ccccc2)cc1`: 93.2%. Turning to `COc1ccc2c(c1)C(=O)/C(=C/c1cccnc1)CC2`, the growth was 99.5%. With `COC(=O)Nc1nc2ccc(C3(c4ccc(F)cc4)OCCO3)cc2[nH]1`, the growth was -25.1% (active).

`CN(C)CCOc1ccccc1NC1=C(Cl)C(=O)C(Nc2ccccc2OCCN(C)C)=C(Cl)C1=O`: the growth is -18.9% (active). Take `O=c1ccn(C2CC(O)C(COC(c3ccccc3)(c3ccccc3)c3ccccc3)O2)c(=O)[nH]1` (configuration not stated): the growth was 10.1% [100 µM]. As for `O=c1cc(-c2ccccc2)[nH]c2ncc(-c3ccc(F)cc3)n12`, the figure is 18.9%; as for `COc1cc(C(=O)Oc2ccccc2OC(=O)c2cc(OC)c(OC)c(OC)c2)cc(OC)c1OC`, 110%.

In the case of `NCCNc1nc2ccccc2c2c(=O)c3cc(F)cc(Cl)c3sc12`, the growth was -42.8% (active).

With `COc1c(B(O)O)cc(F)cc1-c1nc2ccc3[nH]ncc3c2c2c1CCCC2`, the growth is -2.38% (active). The same measure for `O=c1cc(CP(=O)(O)O)c2cc(O)c(-c3ccccc3)cc2o1`: 104%. In the case of `CCOC(=O)c1[nH]c(C)c(C(=O)O)c1C`, the growth is 91.6%. The same measure for `CCOC(=O)/C(C#N)=C/c1cccc(C)c1`: 86.4%. As for `N#CCCN(CCCN1CCOCC1)CN1C(=O)c2ccccc2C1=O`, the growth is 83.2%. The same measure for `O=C(Nc1ccccc1O)c1ccc(NS(=O)(=O)c2cccc3cccnc23)cc1`: -12.2% (active); for `NS(=O)(=O)c1ccc(-n2nc(-c3ccccc3)ccc2=O)cc1`: 89.9%; for `O=C(NCCNC(c1ccccc1)C(NCCNC(=O)c1ccccc1)c1ccccc1)c1ccccc1` (configuration not stated): 68.3%. As for `CC(=O)N1N=C(c2ccc3c(c2)OCO3)CC1c1c(C)nn(-c2ccccc2)c1N(C)Cc1ccccc1` (configuration not stated), the figure is 85.6%; as for `CS(=O)(CCCCN=C=S)=NC(=O)c1c(F)c(F)c(F)c(F)c1F` (configuration not stated), 72.5%; as for `COC(=O)C1=C(C)NC(C)=C(C(=O)OCC(C)C)C1c1ccccc1[N+](=O)[O-]` (configuration not stated), 28.9%. The same measure for `c1ccc(N2CCN(c3nncc4ccccc34)CC2)nc1`: 96.6%; for `Nc1nc2c(ncn2C2OC3COP(=O)(O)OC4C(COP(=O)(O)OC2C3O)OC(n2cnc3c(N)ncnc32)C4O)c(=O)[nH]1` (configuration not stated): 103%. As to `CO[C@H](C(=O)[C@@H](O)[C@@H](C)O)[C@@H]1Cc2cc3cc(O[C@H]4C[C@@H](O[C@H]5C[C@@H](O)[C@H](O)C(C)O5)[C@H](O)C(C)O4)c(C)c(O)c3c(O)c2C(=O)[C@H]1O[C@H]1C[C@@H](O[C@H]2C[C@@H](O[C@H]3C[C@@H](OC)[C@H](O)C(C)O3)[C@@H](O)C(C)O2)C(O)(O)C(C)O1` (some centres not stated), the growth was 26.8%. The same measure for `CC1(C)CC[C@]2(CO)CC[C@]3(C)C(=CC[C@@H]4[C@@]5(C)CC[C@H](NCO)C(C)(C)[C@@H]5CC[C@]43C)[C@@H]2C1`: -60.5% (active). The same measure for `OCC1OC(n2cnc3c(Cl)ncnc32)CC1O` (configuration not stated): 121%.

In the case of `C[C@@H]1CCCCCCCCC[C@H](O)C(=O)C[C@@H](SC[C@@H](O)C(=O)O)C(=O)O1`, the growth was 86.8%.

Regarding `C=C1C(=O)O[C@H]2[C@H]1CC/C(CNC(=O)/C=C/c1cccc(OC)c1)=C\CC[C@@]1(C)O[C@@H]21`, the growth is -35.4% (active). With `CCn1c(C)nc2cc(C(N)=O)ccc21`, the growth was 79.7%.

With `COCCn1cc(-c2nc(-c3cc4cccnc4[nH]3)cs2)c2cc(OC)ccc21`, the growth was 55.5%.

Consider `S=c1[nH]nc(CSc2ncnc3c2c(-c2ccccc2)cn3-c2ccc(Cl)cc2)o1`, for which the growth is 101%.

Turning to `Cc1cc2cc3cc(C)c(N(C)C)cc3[n+](C)c2cc1N(C)C`, the growth was 47%. With `Cc1cnc(C=O)c2cccc([N+](=O)[O-])c12`, the growth is 66.1%. As for `CCOC(=O)c1ccccc1-c1c2ccc(=[N+](C)C)cc-2oc2cc(N(C)C)ccc12`, the figure is -14.3% (active); as for `O=Cc1cc2ccccc2nc1Oc1ccc(C(F)(F)F)cc1`, 92%; as for `C=C1C(=O)O[C@H]2[C@H]1CC/C(COC(=O)N1CCC[C@H]1C(=O)Nc1ccc(OC)c(C(N)=O)c1O)=C\CC[C@@]1(C)O[C@@H]21`, -10% (active). On to `c1cc(CNC23CC4CC(CC(C4)C2)C3)cc(C[N+](Cc2cccc(CNC34CC5CC(CC(C5)C3)C4)c2)(Cc2cccc(CNC34CC5CC(CC(C5)C3)C4)c2)Cc2cccc(CNC34CC5CC(CC(C5)C3)C4)c2)c1` (configuration not stated), for which the growth was -29.5% [42 µM] (active). As for `C=C1C(=O)O[C@@H]2C3C(=C(C)CC[C@@H]12)CC1O[C@]13C` (some centres not stated), the figure is 77.6% [6.75 µM]; as for `FC(F)(F)c1ccc(/C=N/Nc2nnc3n2N=C(c2ccc(Cl)cc2)CS3)cc1`, 93.3%; as for `Cc1ccc2cnc(N)c(C#Cc3cncc(C(=O)Nc4ccc(CN5CCN(C)CC5)c(C(F)(F)F)c4)c3)c2c1`, -59.7% (active). Take `O=C(NCc1ccc(Cn2c(=O)sn(-c3ccc(Cl)cc3)c2=O)cc1)OCc1ccc2c(Cl)cc(Cl)c(O)c2n1`: the growth is 56.3%. The same measure for `C[PH+](c1nc2ccccc2nc1[PH+](C)C(C)(C)C)C(C)(C)C.C[PH+](c1nc2ccccc2nc1[PH+](C)C(C)(C)C)C(C)(C)C.[Au+].[Cl-]` (configuration not stated): 12%. As for `Cc1cc(C(=O)Nc2cc(Nc3ncccc3-c3ncnc4nc[nH]c34)ccc2F)cc(C(F)(F)F)c1`, the figure is 25.1%; as for `COc1cc(C2C3=C(COC3=O)N(CCO)c3cc4c(cc32)OCCO4)cc(OC)c1OC` (configuration not stated), -21.8% (active); as for `Cn1cc(-c2ccc3nc(-c4ccc(CC(=O)Nc5cc(C(C)(C)C)no5)cc4)cnc3c2)cn1`, 18.5% [30 µM]. The same measure for `CN(C)c1cnccn1`: 90.3%; for `Cc1cc2oc(=O)cc(CP(=O)(O)O)c2cc1O`: 111%; for `COc1ccc(-c2nc3ncccn3c2/C=C/C(=O)c2cc(OC)c(OC)c(OC)c2)cc1`: 1.2% (active). For the compound `COc1ccc(/C=C/C(=O)Nc2ccc(-c3nc4ccc(OC)cc4s3)cc2)cc1`, the growth was 99.3%. On to `Cc1c2ccccc2nc2c1ccc1cccnc12`, for which the growth is 85.8%. With `Cn1cc(-c2nc(-c3c[nH]c4ccncc34)cs2)c2cc(Br)ccc21`, the growth was -61.4% (active).

Take `O=C(CCC(=O)N(CCO)CCO)N(CCO)CCO`: the growth is 89%. Take `COc1ccc(C2CC(c3cccs3)=NN2c2ccc(S(N)(=O)=O)cc2)cc1` (configuration not stated): the growth is 73.7%. For the compound `COc1ccc2c(c1)cn1c3ccc(OC)cc3[nH]c(=O)c21`, the growth is -53.8% (active). Regarding `O=C(NS(=O)(=O)c1ccccc1)n1cc(-c2ccncc2)c(-c2cc(O)cc(Cl)c2)n1`, the growth was 103%. The same measure for `COc1cc(-c2cc(-c3ccc(C)cc3)nc3nc(N)[nH]c(=O)c23)ccc1Oc1ccnc2cc(Cl)ccc12`: 56.2%; for `CC[C@]12C=CCN3CC[C@@]4(c5ccc(OC)cc5N(C)[C@H]4[C@@](O)(C(=O)OC)[C@@H]1OC(=O)CCC(=O)N[C@@H](Cc1c[nH]c4ccccc14)C(=O)OC)[C@@H]32`: -5.33% (active); for `NC(=NCCCOc1ccc(Cl)cc1)Nc1ccc(C(F)(F)F)cc1`: 94.4%.

On to `O=C(O)c1ccc(P(=O)(O)O)c([N+](=O)[O-])c1`, for which the growth was 100%.
